Results reported in ChEMBL document CHEMBL3433997, “St. Jude Leishmania screening dataset” (2016).

molecular target: Glucose transporter (Leishmania mexicana) (UniProt O61059); assay: ST_JUDE_LEISH: Cytotoxicity at 2uM final concentration against transgenic Leishmania Mexicana promastigotes LmGT2 that are glucose transport deficient and complemented with the L. Mexicana glucose transporter 2. Activity is measured by DNA content using SYBR green in vitro; format: functional

SMILES | inhibition [%]
Cc1cc(O)c(-c2ccc(Oc3ccc(F)cc3)cc2)c(C)n1 | -3.08
CCCc1cc(N2CCC(N3CCCC3)CC2)nc(Nc2ccc(OC)cc2)n1 | 0.63
NC1=NC(Cc2ccccc2)(c2ccncc2)C(=O)N1CCCc1ccccc1 (stereo not given) | 2.03
O=C(CC(=O)Nc1cc(Cl)cc(Cl)c1)Nc1cc(Cl)cc(Cl)c1 | 0.68
CN1CCN(CCCSc2ccc3c(c2)ncn3-c2cc(OCc3ccccc3C(F)(F)F)c(C(N)=O)s2)CC1 | 0.97
CSc1ccc(NC(=O)Nc2cc(C)nc3ccccc23)cc1 | 10.3
Cc1cccc(CNc2nc(C)cc(N[C@@H](CC(C)C)C(=O)NCCOc3ccccc3)n2)c1 | 2.08
CN(CCCc1c[nH]c2ccccc12)CC1CCN(C(=O)/C=C/c2ccc(Cl)c(Cl)c2)CC1 | -1.38
CN(C(=O)c1ccc(Br)cc1)c1ccccc1[N+](=O)[O-] | -2.57
N=C(N)c1ccc(C(=O)Nc2cccc(C(=N)N)c2)cc1 | -0.81
c1ccc2c(c1)ncc1c3ccccc3[nH]c21 | 4.67
CCSc1ccccc1CON1C(=N)N=C(N)NC1(C)C | 18.7
Cc1cccc2nc(-c3ccc(-c4ccc(CN5CCC(N)C5)cc4)s3)[nH]c12 (stereo not given) | -2.11
CCCCCCCC1CCN(C[C@H](O)c2ccnc3ccc(OC)cc23)CC1 | 2.08
Cc1cc(NC(=O)c2cc(Br)ccc2Cl)n(-c2nc(C)c(C)c(=O)[nH]2)n1 | -4.55
O=S(=O)(c1csc2ccccc12)N(CCC(O)(C(F)(F)F)C(F)(F)F)Cc1cccc(O)c1 | -4.98
CC(C)N1CCC(N(Cc2ccc(-c3ccc(C(F)(F)F)cc3)cc2)C(=O)CCCn2c(CCc3cccc(F)c3F)nc(=O)c3ccccc32)CC1 | 6.72
Cc1noc(=O)c2ccc(NC(=O)C(O)(CSc3ccccc3)CC(C)C)cc12 (stereo not given) | 3.58
COc1ccccc1-c1ccc(C(=O)NCC2CCCN(Cc3cccc(C(F)(F)F)c3)C2)s1 (stereo not given) | 7.33
CC(C)(Cc1ccc(Cl)cc1)NCCCCCCNCCc1ccc(O)c(O)c1 | -1.18

SMILES | inhibition [%]
CN(C)S(=O)(=O)n1ccc2c3c(N)nc(N)nc3ccc21 | 29.3
COc1cccc(-c2ccc3c(-c4ccc(F)cc4)cnc(N)c3c2)c1 | 2.91
COc1cc2nc(N3CCC(CNCc4ccc(-c5ccc(C(F)(F)F)cc5)cc4)CC3)nc(N)c2cc1OC | 110
COc1cc(C(=O)NC2CCN(Cc3ccccc3)CC2)ccc1-c1nc2cc(Cl)c(C)cc2[nH]1 | 5.5
Cc1ccc(NC(=O)c2ccc(NCCCN3CC(C)CC(C)C3)c([N+](=O)[O-])c2)cc1F (stereo not given) | 5.89
CCCCCC(C)N/C(=N/c1ccccc1Br)Nc1ccc(C#N)cc1O (stereo not given) | 0.92
CC(C)(C)c1cc(NC(=O)c2ccc(Cl)c([N+](=O)[O-])c2)cc(C(C)(C)C)c1 | 6.21
Nc1cc(/C=C/c2ccc([N+](=O)[O-])o2)nc2ccccc12 | 101
COc1ccc2nccc(NCC3(O)CCN(CC(O)c4ccc5c(c4)NC(=O)CS5)CC3)c2n1 (stereo not given) | 2.58
COc1ccc(CNC2CCN(C)CC2)cc1-c1ccc(S(=O)(=O)NCC2CCCO2)s1 (stereo not given) | 5.52
CCOC(=O)COc1cccc(CNc2ccc3nc(N)nc(N)c3c2)c1 | 1.48
CCCC(C)Nc1nc(C)cc(N[C@@H](CC(C)C)C(=O)NCCOc2ccccc2)n1 (stereo not given in full) | 16.7
O=C(Nc1ccc(Oc2ccccc2)cc1)N[C@H]1CCN(Cc2ccc(OCCCN3CCCCC3)cc2)C1 | -3.91
O=C(Nc1ccc(N2CCCN(Cc3cccc(F)c3)CC2)cc1)c1ccccc1 | -0.78
CC(O)C1CCCCN1C(=O)c1cccc(-c2ccc(-c3nc4cc(C(F)(F)F)ccc4[nH]3)cc2)c1 (stereo not given) | 1
Cc1ccc(S(=O)(=O)Nc2ccc(Nc3nccc(Nc4cccc5[nH]ncc45)n3)cc2)cc1 | 0.3
Cc1cccc(-c2ccc(NC(=O)Nc3ccc4nccc(N5CCN(C)CC5)c4c3)cc2C)n1 | 3.13
COc1ccc(Cn2c(Nc3cccc(C(F)(F)F)c3)nc3cc(C(=O)NCCCN(C)C)ccc32)cc1Cl | -1.19
O=c1cc(NCCCNC(c2ccccc2)c2ccc(Cl)c(Cl)c2)[nH]c2ccccc12 (stereo not given) | -1.3
CCOc1cc(C(=O)NC2CC(C)(C)NC(C)(C)C2)ccc1-c1cc2cc(Cl)c(Cl)cc2[nH]1 | -0.02
